FID counter = fluorescent intercalator displacement, NS3 helicase counter-screen. DNA fluorescent intercalator displacement, fluorescence. inhibition, % at 7.9 µM. 290,000 compounds, 0.17% hits. AID 1845; in the data active means inhibition above about 37%;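 further: higher means more ethidium bromide displaced from hairpin DNA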
PfM18AAP inh-1 = blocks P. falciparum M18 aspartyl aminopeptidase; AID 1822; 290,000 compounds, 1.2% hits; inhibition, % at 7.35 µM; recombinant PfM18AAP, H-Glu-NHMec fluorogenic cleavage;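 active means inhibition above the campaign mean inhibition over all tested compounds plus 3 SD, cut at about 28% in these data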
Kir21 block = blocks the mouse Kir2.1 inward-rectifier potassium channel; HEK293-Kir2.1, FluxOR thallium flux fluorescence; hits give low values; B-score at 10 µM; AID 1672; P35561; 310,000 compounds, 0.85% hits;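 active means fluorescence ratio B-score at or below minus 3 SD of library scores, with starting-brightness B-score within 2 SD, cut at about -4.2 in these data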;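 further: channel flux triggered by added potassium and thallium sulfate stimulus; B-score of peak minus minimum fluorescence over baseline after thallium stimulus; more negative B-score means stronger Kir2.1 block with less thallium influx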
Rce1 inhib = inhibitors of yeast Ras-converting enzyme. Q03530. yeast membranes, quenched prenylated peptide cleavage fluorescence. calls only. 290,000 compounds, 0.27% hits. AID 2563;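 active means fall in fluorescence gain of 50% or more versus controls, with final raw signal at or below 3038400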
PfM18AAP inh-2 = PfM18AAP inhibition, confirmation. 2,400 compounds, 28% hits. inhibition, % at 7.35 µM. shares compounds with PfM18AAP inh-1. recombinant PfM18AAP, H-Glu-NHMec fluorogenic cleavage;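 active means mean inhibition over replicate wells above the hit cutoff set for the earlier primary screen, cut at about 29% in these data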
CTSL1 confirm = Cathepsin L (human) inhibition, confirmation | inhibition, % at 5.96 µM | shares compounds with PfM18AAP inh-1 | purified cathepsin L1, Z-Leu-Arg-MCA fluorescence | 2,400 tested, under 10 active;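 active means average inhibition across replicates above the hit cutoff set in the earlier primary screen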
Target sequence (P07711 whole entry, looked up): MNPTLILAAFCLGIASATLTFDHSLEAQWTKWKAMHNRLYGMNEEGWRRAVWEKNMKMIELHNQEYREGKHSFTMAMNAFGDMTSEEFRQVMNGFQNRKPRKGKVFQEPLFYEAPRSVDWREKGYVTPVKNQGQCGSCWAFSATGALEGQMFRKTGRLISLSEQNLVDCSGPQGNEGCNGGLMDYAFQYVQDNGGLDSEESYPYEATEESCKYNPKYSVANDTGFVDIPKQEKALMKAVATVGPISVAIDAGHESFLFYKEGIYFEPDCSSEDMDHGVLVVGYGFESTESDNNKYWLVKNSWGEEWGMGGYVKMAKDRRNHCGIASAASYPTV
A number is an active result; – = inactive; · = not tested or not shown. The list is not random: actives were taken first. Their share in the collection is about 2.3%.

SMILES	FID counter	PfM18AAP inh-1	Kir21 block	Rce1 inhib	PfM18AAP inh-2	CTSL1 confirm
O=C(O)Cn1c2ccccc2c2n[nH]c(=S)nc21	–	47	–	–	31	–
O=C(CSc1nnc(-c2ccccc2)o1)NC1CCCC1	·	·	–	–	·	·
CN(C)c1ccc(-c2nc3ccccn3c2/N=C/c2ccc(Br)cc2)cc1	–	–	–	–	·	·
Cn1cc(CN2CCCC(CO)(Cc3ccccc3)C2)c2ccccc21 (configuration not stated)	–	–	–	–	·	·
Cn1c(SCC(=O)NCCc2ccccc2)nnc1C1CCCCC1	–	–	–	–	·	·
FC(F)(F)c1cc(-c2ccc3c(c2)OCO3)nc(NCc2ccco2)n1	–	37	–	·	–	–
O/N=C/c1ccc2cccc(OCc3ccccc3)c2n1	–	–	–	–	·	·
COc1ccc(Cl)cc1C(=O)OCC(=O)NCCNC(=O)COC(=O)c1cc(Cl)ccc1OC	–	–	–	–	·	·
COc1ccc(C2C(C(C)=O)=C(O)C(=O)N2c2nc3ccccc3s2)cc1OC (configuration not stated)	–	33.8	–	–	–	–
Cc1ccc(-n2c(CCc3nc4ccccc4[nH]3)n[nH]c2=S)cc1	–	33.3	–	–	–	–
O=S(=O)(Nc1cc(Sc2ncn[nH]2)c(O)c2ccccc12)c1ccccc1	–	38	·	·	–	–
O=C(NNC(=S)NCc1ccc(Cl)cc1)c1cccnc1	–	–	–	–	·	·
CNC(=O)N(O)C1N(C)C(=O)N(CC(=O)OC)C1(C)C (configuration not stated)	–	37	–	–	–	–
CCOc1ccc(NC(=O)CN(C)C(=O)c2ccccc2-n2cnnn2)cc1OCC	·	·	–	–	·	·
O=C(O)c1ccccc1C(=O)Nn1cnnc1	–	37	–	–	36	–
COc1ccc(S(=O)(=O)NCCCn2ccnc2)cc1C(C)(C)C	–	–	–	–	·	·
Cc1[nH]nc2c1C(c1cccs1)C(C#N)=C(N)O2 (configuration not stated)	–	35.4	–	–	–	–
Cc1c(NC(=O)C(C)OC(=O)c2ccc(Br)o2)c(=O)n(-c2ccccc2)n1C (configuration not stated)	–	–	–	–	·	·
CCc1cccc(NC(=O)C2CCCN2S(=O)(=O)c2ccc3c(c2)CC(C)N3C(C)=O)c1 (configuration not stated)	–	–	–	–	·	·
Cc1ccc(Nc2nc(C)cc(C)c2C(N)=O)c(C)c1	–	–	–	–	·	·
Cc1cc(C)c2c(=O)n(CC(=O)Nc3cccc(Cl)c3C)sc2n1	–	63.3	–	–	40.7	–
Cc1ccccc1C(=O)NNc1ccc([N+](=O)[O-])cc1	–	59.5	–	–	47.7	–
Cn1c(SCC(=O)c2ccc(O)c(O)c2)nnc1-c1cccs1	–	46	–	–	–	–
COc1ccc(N2CCN(C(=O)COC(=O)c3ccco3)CC2)cc1	–	–	–	–	·	·
O=C(O)Cc1c[nH]c2cccc(O)c12	–	44	–	–	–	–
SMILES	FID counter	PfM18AAP inh-1	Kir21 block	Rce1 inhib	PfM18AAP inh-2	CTSL1 confirm
COc1ccc2nc(C)cc(SCC(=O)N/N=C/c3ccc(O)c(O)c3)c2c1	–	60	–	–	63	–
O=[N+]([O-])c1cc([N+](=O)[O-])c2nonc2c1Nc1ccc(O)cc1	–	–	–	–	·	·
CC(=S)/C=C1\Sc2ccccc2N1C	–	37	–	–	–	–
Cc1cccc(N(CC(=O)N2CCCC2)S(C)(=O)=O)c1	–	–	–	–	·	·
CCc1ccc(CN(C)C(=O)c2cc(=O)c3ccccc3o2)cc1	–	–	–	·	·	·
NC(=O)CC1Nc2cccc3cccc(c23)NC1=O (configuration not stated)	–	51.8	–	–	–	–
O=C(COc1cccc(C(F)(F)F)c1)N1CCN(c2ccc(O)cc2)CC1	–	33	–	–	–	–
COc1ccc(NC(=O)C2CCN(c3ncnc4c3nc3n4CCCCC3)CC2)cc1Cl	–	–	–	–	·	·
O=c1cc(CN2CCN(Cc3ccccc3)CC2)c2ccc(O)c(O)c2o1	–	48	–	–	–	–

Compound activity as filed in PubChem.
